# “And” between values parts separate entries of the source, which are not always exact repeats. Equal values may be shown once. Compounds without any hit were thinned out: in the full panel of roughly 83,000, 20% have a hit.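 Note: values are percent growth. 100 is the growth of untreated cells, values between 100 and 0 indicate rising inhibition; between -100 and 0 indicates cell death.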 Unmarked numbers belong to inactive results. The source made the active and inactive calls.
# System: HL-60(TB) leukemia
# Test: NCI-60 one-dose screen, 48 h (100 = growth as untreated, 0 = no growth, -100 = all killed)
# Conditions: 10 µM unless noted
# Method: Growth inhibition of the HL-60(TB) human tumor cell line is measured as a screen for anti-cancer activity. Cells are grown in 96 well plates and exposed to the test compound for 48 hours. Compounds are tested at a single concentration, which is 10^-5 M for most compounds. The reported endpoint is percent growth (GI% or GIPRCNT), where numbers from 0 - 100% represent growth inhibition, and numbers from -100% - 0 represent cell death. For example, a value of 40 represents 60% growth inhibition. A value of 0 means no net growth occurred over the course of the experiment. A value of -40 indicates 40% of cells at the beginning of the experiment died by the end of the experiment. A value of -100 means all cells are dead at the end of the experiment.
# NCI-60 Human Tumor Cell Lines Screen was performed using the standard one-dose NCI protocol, which is described in more detail at https://dtp.cancer.gov/discovery_development/nci-60/default.htm.
# Compounds with GIPRCNT values below 10 were considered active. Activity score was based on GIPRCNT using the following formula: […]
# Score is 0 for GIPRCNT values of 100 or above, 50 for GIPRCNT values of 0, and 100 for GIPRCNT values of -100.
row,SMILES,growth
1,C=C(C)C(=O)O[C@H]1C[C@@]2(C)OC(=CC2=O)/C(CO)=C\[C@H]2OC(=O)C(=C)[C@H]12,-31.2% (active)
2,CC(=O)Nc1nc(C)c(-c2csc(Nc3ccccc3)n2)s1,33.6%
3,FC(F)(F)c1cc(Br)cc(-c2cc(-c3ccc4c(c3)OCCO4)[nH]n2)c1,6.8% (active)
4,O=C(/C=C/c1cccc(O)c1)c1ccc(O)cc1,72.3%
5,COc1ccc2c(c1)c(-c1cc(N)n3nc(-c4cn(C)c5ccc(OC)cc45)cc3n1)cn2C,5.19% (active)
6,C=C(C)[C@@H]1CC[C@]2(COS(C)(=O)=O)CC[C@]3(C)[C@H](CC[C@@H]4[C@@]5(C)CCCNC(C)(C)[C@@H]5CC[C@]43C)[C@@H]12,34.1%
7,CC(=O)O[C@@H]1[C@@H]2O[C@H]2[C@@](C)(O)C(=O)[C@@H](C)C/C=C/[C@H]2[C@@H]3O[C@]3(C)[C@@H](C)C3[C@H](Cc4ccccc4)NC(=O)[C@@]312 (stereo not given in full),58.2%
8,CN1C(=O)/C(=C/C=C/c2ccco2)SC1=S,99.6%
9,COc1ccc(-c2nc3cc(Cl)c(Cl)cc3n2CC(=O)N=Nc2c(O)[nH]c3ccccc23)cc1,92.5%
10,COc1ccccc1Cn1cc(C#N)c(N)c1C(=O)c1ccc(Br)cc1,92.8%
11,NC(=O)n1c(=O)n(-c2cccc(C(F)(F)F)c2)c(=O)c2cc(-c3ccc(F)cc3F)ccc21,-49.4% (active)
12,Brc1cc(-c2cc(-c3ccc4c(c3)OC=CO4)[nH]n2)cs1,91.6%
13,CC(=O)N(O)CCCCCNC(=O)CCC(=O)N(O)CCCCCNC(=O)CCC(=O)N(O)CCCCCN(CCCCCCCCCC[P+](c1ccccc1)(c1ccccc1)c1ccccc1)CCCCCCCCCC[P+](c1ccccc1)(c1ccccc1)c1ccccc1,-25.7% (active)
14,COc1cccc(OC)c1-c1nnn(C)c1C(=S)N1CCN(c2ccc([N+](=O)[O-])cc2Cl)CC1,44.3%
15,O=C1[C@H]2Cc3c([nH]c4ccccc34)[C@@H](c3ccc(Br)cc3)N2C(=O)CN1C1CCN(Cc2ccccc2)CC1,-28.4% (active)
16,CCCCCCCCCC(=O)NC(C)(C)C(=O)N1CCC[C@H]1C(=O)N[C@@H](CC(C)C)C(=O)N[C@@](C)(CC)C(=O)N[C@@H](CCC(N)=O)C(=O)N[C@H](CCC(N)=O)C(=O)NC(C)(C)C(=O)NC(C)(C)C(=O)N[C@@H](CCC(N)=O)C(=O)N[C@H](CC(C)C)C(=O)N[C@H](CO)CC(C)C,-76.7% (active) and -39.4% (active)
17,CN1CCN(c2ccc3c(c2)nc(NNC(=O)c2ccncn2)c2cccn23)CC1,10.4%
18,COc1cc2cc(Oc3ccc(NC(=O)c4cccc(C(F)(F)F)c4)cc3)c(C)nc2cc1OCCN(C)C,97.2%
19,C/C(=N\O)[C@H]1C[C@]23CC[C@]4(C)[C@H](CC[C@@H]5[C@@]6(C)CC/C(=N/O)C(C)(C)[C@@H]6CC[C@]54C)[C@H]2[C@H](C)C1(C)OC3,121%
20,Cc1ccc(S(=O)(=O)NCCCNc2nc(Nc3ccc(N4CCN(C)CC4)cc3)nc3ccsc23)cc1,-50.9% (active)

row,SMILES,growth
1,O=C1/C(=C/C=C/c2ccco2)SC(=S)N1Cc1ccccc1,96.9%
2,CN(C)c1ccc(-c2cc(-c3c[nH]c4ccccc34)nc(N)c2C#N)cc1,20.6%
3,Cc1cccc(N2CCN(C3=C(Cl)C(=O)c4ncccc4C3=O)CC2)c1,7.3% (active)
4,N/C(=N\C(N)=N\c1nc2ccccc2s1)c1ccc(C(F)(F)F)cc1,53.6%
5,CC(C)(C)c1ccc(C(=O)Nc2sc3c(c2C(N)=O)CC/C(=N\O)C3)cc1,4.37% (active)
6,COc1ccc(NC(=O)CCCCCCNC(=O)C(O)(O)C(F)(F)F)cc1,11.3%
7,CCOC(=O)c1ccccc1NC1=C(Cl)C(=O)c2nc(C)ccc2C1=O,70.9%
8,COc1cc(-c2nc3ccc(-c4nnc(SCC(=O)Nc5ccc(C(=O)/C=C/c6ccc(Cl)cc6)cc5)o4)cc3[nH]2)cc(OC)c1OC,92.5%
9,CCOP(=O)(OCC)OC[C@]12CCC(C)(C)C[C@H]1C1=CC[C@@H]3[C@@]4(C)CC[C@H](OP(=O)(OCC)OCC)C(C)(C)[C@@H]4CC[C@@]3(C)[C@]1(C)CC2,8.99% (active)
10,COc1ccc(S(=O)(=O)NCCCNc2nccc(-c3cn(C(C)(C)C)nc3-c3ccc(Cl)c(OC)c3)n2)cc1,124%
11,CC1=C(CCC=NNC(N)=O)C2=C(C)C3(CC3)[C@@](C)(O)C(=O)C2=C1,5.99% (active)
12,O=C1NC(=O)/C(=C/c2ccc(OCc3cc4ccccc4nc3Cl)cc2)S1,100%
13,COc1ccc(-c2oc3cc(O)cc(O)c3c(=O)c2OC)cc1O,-6.5% (active)
14,NC(N)=Nc1ccc(Oc2cccc(Nc3ccc(Cl)c(C(F)(F)F)c3)c2)cc1,1.32% (active)
15,O=C1Nc2cc(OC(F)(F)F)ccc2Oc2ccc(-c3ccnc(N4CC[C@H](O)C4)c3)cc21,-23.6% (active)
16,COc1cc(-c2nc(-c3ccccc3)[nH]c2-c2ccnc(NCCCNS(=O)(=O)c3cccc(F)c3)n2)ccc1F,94.8%
17,CN1CCN(Cc2ccc(NC(=O)c3cncc(C#Cc4cnc5ccc(NCCCO)nn45)c3)cc2C(F)(F)F)CC1,-8.59% (active)
18,O=C(CN1CCN(c2cc(=O)n(-c3ccccc3)c3ccccc23)CC1)Nc1nc(-c2ccc(Cl)cc2)cs1,26.2%
19,N/C(=N\c1nc2c(Br)cccc2s1)C(Br)Br,7% (active)
20,COc1ccc(/C(=N\NC(N)=S)c2ccc(Cl)cc2)cc1OC,13.2%
